Screening results as filed in PubChem.
An excerpt weighted towards active compounds, which were near 2.4% of everything screened.
D2 PAM-1 = potentiates the human D2 dopamine receptor allosterically; P14416; DiscoveRx D2 beta-arrestin cells, luminescence, 90 min; 100% = 57 uM dopamine signal; potentiation, % (no concentration beside the values); 360,000 compounds, 0.23% hits; AID 624464; in the data active = potentiation above about 50%; inconclusive = mostly about 30% to 49%
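PathHunter beta-arrestin assay in DiscoveRx D2 cells. Compounds were added with an EC20 of dopamine (50 nM final) for 90 min at 37 deg C. Luminescence was read 1 h after detection reagent, with 57 uM dopamine as the EC100 control.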
D2 antagonist = D2 dopamine receptor (human) antagonism; 340,000 compounds, 2% hits; inhibition, % at 10 µM; HEK293 TREx D2 cells, calcium flux, dopamine EC80; in the data active = inhibition above about 30%; inactive = below that, where a call was filed
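Compounds are added to dye-loaded, induced HEK293 T-REx cells coupled to calcium release via D2; after a 3 min kinetic read an EC80 dopamine stimulus is given and fluorescence is recorded for 3 more min.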
D2 ag-1 = activates the human D2 dopamine receptor | DiscoveRx PathHunter D2 beta-arrestin, luminescence, 90 min; 100% = 57 uM dopamine signal | activation, % (concentration not given with the values) | 360,000 compounds, 0.084% hits; in the data active = activation above about 40%; inconclusive = between about 15% and that limit
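Agonist mode: compounds alone added to overnight-plated D2 PathHunter cells for 90 min at 37 C, with 57 uM final dopamine (EC100) defining full response. Beta-arrestin recruitment detected by chemiluminescent reagent, read after 1 h at ambient temperature.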
B2AR arrestin = recruits beta-arrestin to the human beta2-adrenergic receptor | P07550 | beta-arrestin recruitment to beta2AR, cell-based reporter | Potency, µM (series often up to 46.1 µM), most hits filed as activators | 330,000 compounds, 0.02% hits | AID 492947; active = well fitted activation curve with a large enough effect; inconclusive = small, poorly fitted or top-dose-only effect; also: nearly all actives have a fitted effect of over 65% in size
Target sequence (P07550 whole entry, looked up): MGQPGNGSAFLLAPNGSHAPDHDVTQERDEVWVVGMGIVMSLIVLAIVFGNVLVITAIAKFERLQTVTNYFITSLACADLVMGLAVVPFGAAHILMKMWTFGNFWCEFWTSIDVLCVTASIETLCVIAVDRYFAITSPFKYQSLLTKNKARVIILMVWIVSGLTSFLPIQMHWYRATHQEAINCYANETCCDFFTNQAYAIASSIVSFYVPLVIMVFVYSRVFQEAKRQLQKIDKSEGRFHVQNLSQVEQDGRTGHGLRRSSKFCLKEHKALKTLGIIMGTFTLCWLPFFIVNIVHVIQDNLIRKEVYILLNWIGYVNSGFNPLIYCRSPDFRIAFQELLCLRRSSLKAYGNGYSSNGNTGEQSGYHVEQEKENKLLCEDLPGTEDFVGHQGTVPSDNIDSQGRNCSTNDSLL
D2 ag-2 = agonists of human D2 dopamine receptor. P14416. HEK293 T-REx D2 cells, calcium flux agonist mode. activation, % at 2 µM. 340,000 compounds, 0.53% hits;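 active = activation over 3 SD above normal in the single-dose calcium agonist read, cut at about 30% in these data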
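Tetracycline-induced HEK293 T-REx cells with force-coupled D2 receptor, plated overnight at 30 C, loaded with no-wash calcium dye. After a 10 s baseline, compound was pin-added and calcium flux read kinetically for 180 s; calcium rises flagged agonists.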
D2 PAM-2 = positive allosteric modulators of human D2 dopamine receptor | potentiation, % at 10 µM | HEK293 T-REx D2, calcium flux, EC20 dopamine potentiation | 340,000 compounds, 0.34% hits | AID 485347;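 active = potentiation over 3 SD above the plate norm, cut at about 30% in these data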
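Tetracycline-induced HEK293 T-REx cells force-coupled to calcium signalling expressed D2; compounds were pin-added after a 10 s baseline, read kinetically 180 s, then an EC20 dopamine challenge followed with a further 180 s calcium read.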
Large screens that a line does not name were inactive; ! = not confirmed by another sample.

O=C(NC1CCCCC1)c1cc(-c2ccccc2Cl)on1	none
CCN(c1ccccc1)S(=O)(=O)c1ccc2[nH]c(=O)c(=O)[nH]c2c1	D2 antagonist 33 (no result: D2 PAM-2)
O=C(Nc1nnc(C(F)(F)F)s1)c1ccc(Br)s1	D2 antagonist 34.8
O=C1CC(NNc2nc3ccccc3s2)C(=O)N1c1ccc(F)cc1 (centres undefined)	none
COC(=O)c1ccc(C)c(NC(=O)Cn2cnc3ccccc3c2=O)c1	D2 antagonist 35.4
O=C(CN1C(=O)CSc2ccc(S(=O)(=O)N3CCOCC3)cc21)NCCCN1CCc2ccccc2C1	D2 antagonist 47.1
COc1ccc(S(=O)(=O)NNc2nc(C)cc(C)n2)cc1Br	D2 antagonist 52.4
CCn1c(C)cc(/C=C2/SC(=S)NC2=O)c1C	none
CCOC(=O)/C(=C/C=C1\Sc2cc(C)c(C)cc2N1CC)C(C)=O	D2 ag-2 84, D2 PAM-2 31
O=c1ccc2c([nH]1)CCCCCCCCCC2	none
COc1ccc(N(CC(=O)Nc2cccc(F)c2)S(=O)(=O)c2c(C)[nH]c(=O)[nH]c2=O)cc1	none
COc1ccccc1C(=O)Nc1ccnn1C1CCN(CCCC2CCCC2)CC1	D2 antagonist 31
CCc1[nH]nc2c1C(c1ccc(C)o1)C(C#N)=C(N)O2 (centres undefined)	D2 antagonist 64
COc1ccc(C)cc1NC(=O)C1CCCN(S(=O)(=O)c2cccc3cccnc23)C1 (centres undefined)	none
COc1ccc(-c2cc3ccccc3n2CC(O)CN2CCC(C)CC2)cc1 (centres undefined)	D2 antagonist 81
O=C1CC(c2cccs2)CC2=C1C(c1ccccc1)n1ncnc1N2 (centres undefined)	none
CN(c1ccccc1)c1ccc(/C=N/NC(=O)CC#N)cc1	B2AR arrestin 1.3µM
Cc1ccc([N+](=O)[O-])cc1N=Nc1c(C)[nH]n(C(N)=S)c1=O	none
O=C(NCc1ccccc1Cl)C(=O)c1cn(CC(=O)N2CCOCC2)c2ccccc12	none
CCCCn1c(SCC(=O)c2ccc(OC)c(OC)c2)nc2cc(S(N)(=O)=O)ccc21	none
O=C(Nc1ccccc1F)C1CCN(C(=O)NC2CCCCC2)CC1	none
CCCCNCCOCCOc1ccc(Cl)cc1Br	D2 antagonist 72
Cc1ccc(-c2nc(CS(=O)CC(=O)NCCN3CCCC3)c(C)o2)cc1 (centres undefined)	none
O=C(Oc1c(CN2CCOCC2)cc(Cl)c2cccnc12)c1ccccc1Cl	B2AR arrestin 3.5µM
CCn1cc(C(=O)NCc2ccc(Cl)cc2)c(=O)c2cc(S(=O)(=O)N(C)C)ccc21	D2 antagonist 32
CC(=O)c1cccc(NC(=O)C2C3C=CC(C4CC34)C2C(=O)O)c1 (centres undefined)	none
CCc1ccc(NC(=S)NC2CCN(Cc3ccccc3)CC2)cc1	D2 antagonist 98
NS(=O)(=O)c1ccc(CCNC(=O)CNC(=O)c2ccc(Br)o2)cc1	D2 antagonist 66
O=C(COC(=O)CC1CC2CCC1C2)Nc1cc([N+](=O)[O-])ccc1F (centres undefined)	D2 PAM-2 32
Cc1ccc(S(=O)(=O)C2(C(=O)NC3CCCCC3C)CC2)cc1 (centres undefined)	none
O=c1c(O)c(-c2cccs2)oc2ccc(Cl)cc12	D2 antagonist 51, D2 ag-2 93
Cc1ccc(NC(=O)CCC(=O)N2CCC(C)CC2)c([N+](=O)[O-])c1	none
COc1cc(OC)cc(C(=O)NC2CC(C)(C)NC(C)(C)C2)c1	D2 antagonist 82
N#Cc1c(NC(=S)NC(=O)c2ccccc2)sc2c1CCN(CCc1ccccc1)C2	D2 ag-2 44.2 (no result: D2 PAM-1, D2 ag-1)
N#C/C(=C\c1ccc(-c2ccccc2[N+](=O)[O-])o1)C(=O)Nc1nc(-c2cccs2)cs1	D2 antagonist 32
COc1ccccc1N1CCN(C2CCN(C(=O)COc3ccccc3)CC2)CC1	D2 antagonist 90
COCCN1C(=O)CCC1(C)C(=O)NC1CCCC1 (centres undefined)	none (no result: D2 antagonist, B2AR arrestin, D2 ag-2, D2 PAM-2)
COC(=O)c1cc(Cl)c(NC(=O)c2cc3ccccc3o2)cc1OC	D2 antagonist 32.4
O=C(c1n[nH]c2ccccc12)N1CCOCC1	D2 antagonist 39
CN(Cc1ccc(F)cc1)C(=O)c1cccc(OC2CCN(C3CCCC3)CC2)c1	none
CC1CC(C)CN(CCCNC(=O)c2ccc3c(c2)NC(=O)CS3)C1 (centres undefined)	D2 antagonist 47.7
CC(C)(C)OC(=O)N[C@@H](Cc1ccccc1)c1nnc(SCC(N)=O)o1	none
CCOC(=O)C1(c2csc(N)n2)COC(=O)C1 (centres undefined)	D2 antagonist 44 (no result: B2AR arrestin)
C[N+](C)(CCOc1ccccc1)Cc1ccccc1 (tested in a mixture with another compound)	D2 PAM-1 74, D2 ag-1 inconclusive
Cc1ccc(S(=O)(=O)N2CCOCC2)cc1C(=O)O	none
COc1ccc(-c2noc(-c3ccccc3C(=O)NCc3ccco3)n2)cc1OC	D2 PAM-2 32
CC1=Nc2ccc(C)cc2/C1=C/c1c(N)n2oc(C)cc2nc1=O	D2 antagonist 61!
O=C(Nc1ccccc1)Nc1cccc2cccnc12	D2 PAM-2 34
CC(C)(CNC(=O)c1ccccc1F)CNC(=O)c1ccccc1F	none (no result: D2 antagonist, B2AR arrestin, D2 ag-2, D2 PAM-2)
C/C(CC(=O)Nc1ccccn1)=N\NC(=O)c1ccccc1O	D2 antagonist 47
O=C(NCCCN1CCOCC1)c1cc2c(s1)-c1ccccc1OC2	none
COc1ccccc1OCCCn1c(=O)oc2ccccc21	D2 antagonist 34
Cc1ncc([N+](=O)[O-])n1CCO	D2 antagonist 38.2!
CCOC(=O)C(Cc1cc(C(C)=O)ccc1OC(C)C)C(=O)OCC	D2 antagonist 54
COc1ccc2cc(C(=O)NCc3ccccc3)[nH]c2c1	none
O=C(NCCOc1ccccc1)c1ccc2c(c1)S(=O)(=O)c1cc(Cl)ccc1C2=O	D2 PAM-1 73 (no result: D2 antagonist, D2 ag-2, D2 PAM-2)
Cc1ccc(C(=O)Nc2cc(Cl)ccc2N2CCCCC2)s1	D2 antagonist 32
COc1ccc(S(=O)(=O)N2CCN(C(=O)c3ccco3)CC2)c(C)c1C	none
CCOc1ccc(/C=N/OCC(=O)NCc2ccc3c(c2)OCO3)cc1OC	D2 antagonist 32
CC(OC(=O)c1ccc(-n2cnnn2)cc1)C(=O)Nc1ccccc1F (centres undefined)	none (no result: D2 antagonist, D2 ag-2, D2 PAM-2)
CC(C)(C)NC(=O)CSc1ncnc2c1cnn2-c1ccccc1	none
CCCCn1c(SCC(=O)c2ccc(OCC)cc2)nc2cc(S(N)(=O)=O)ccc21	D2 antagonist 45
